Data: PubChem BioAssay (NCI)
“And” between values parts separate entries of the source, which are not always exact repeats. Identical values can stand only once. About 83,000 compounds went through this panel and 20% of them were active in at least one assay; those are over-represented in the sample as a whole.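 How to read the values: 0–100, growth inhibition (40 = 60% inhibited); 0, no net growth; -100 to 0, cell death (-40 = 40% of starting cells died; -100 = all dead).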 Values without a mark were called inactive. The source made the active and inactive calls. The calls were made as follows: active = growth percent below 10; inactive = the rest.

Each compound was assayed on MDA-MB-468 breast (assay: NCI-60 one-dose screen, 48 h (100 = growth as untreated, 0 = no growth, -100 = all killed)). Settings: 10 µM unless noted.

Row | SMILES | growth
1 | CCC1(NC(=O)c2cc(F)c(F)c(F)c2F)C(=O)NC(=O)N(C(C)C)C1=O (stereo unspecified) | 95.2%
2 | CC1=C(CCCOC(=O)CN)C2=C(C)C3(CC3)[C@@](C)(O)C(=O)C2=C1 | 20.2%
3 | C[C@@H]1C/C=C\C(=O)O[C@H](/C=C/C#C/C=C/C(C)(C)[C@@H](O)c2cccc(O)c2Br)[C@@H](C)/C=C/[C@H](C)C[C@H](OC(N)=O)C1 | 33.6%
4 | O=[N+]([O-])CC(c1ccccc1Cl)c1c(-c2ccccc2)[nH]c2ccccc12 (stereo unspecified) | 7.39% (active)
5 | COC(=O)[C@@H](C)C[C@H](Cc1ccccc1)NC(=O)c1csc([C@@H](C[C@H](C(C)C)N(C)C(=O)[C@@H](NC(=O)[C@H]2CCCCN2C)C(C)C)OC(C)=O)n1 | -11.2% (active)
6 | COc1cccc2c1c(C(=O)C(=O)Nc1cc(C)no1)cn2Cc1ccc(F)cc1 | 48.4%
7 | C/C(=C\c1ccn(-c2ccc(N)c(F)c2)n1)[C@@H]1C[C@@H]2O[C@]2(C)CCC[C@H](C)[C@H](O)[C@@H](C)C(=O)C(C)(C)[C@@H](O)CC(=O)O1 | 10.5%
8 | Cc1ccccc1O | 103%
9 | Cc1ccc(Nc2nc3c(s2)C2=CC[C@@H]4[C@H](CC[C@]5(C)C(=O)CC[C@@H]45)[C@@]2(C)CC3)cc1 | 32.3%
10 | N#C[Se]CCCNS(=O)(=O)C1CC2C=CC1C2 (stereo unspecified) | -30% (active)
11 | CCC(CO)NC1CCCCC1 (stereo unspecified) | 73.6%
12 | Nc1c(Cl)c(Cl)nc(C(=O)O)c1Cl | 107%
13 | CC[C@H](C)[C@H](NC(=O)[C@H]1CCCCN1C)C(=O)N(C)[C@H](C[C@@H](OC(C)=O)c1cccc(C(=O)N[C@@H](Cc2ccccc2)C[C@H](C)C(=O)O)n1)C(C)C | 31.2%
14 | C[C@@]12CCCc3coc(c31)C(=O)c1cc3c(cc12)C(=O)C1=C(NCCS1(=O)=O)C3=O | -65.6% (active)
15 | CCCC[C@H](NC(=O)[C@H]1CCCN1C)C(=O)N(C)[C@H](C[C@@H](OC(C)=O)c1nc(C(=O)N[C@@H](Cc2ccccc2)C[C@H](C)C(=O)OCC)cs1)C(C)C | 7.04% (active)
16 | C[As](=O)(O)c1ccc(C(=O)O)cc1 | 99.8%
17 | O=C(CCl)c1ccc([N+](=O)[O-])o1 | -49.5% (active)
18 | NC(=O)C(Cl)Cl | 103%

Row | SMILES | growth
19 | C[C@]12CC[C@H]3[C@@H](C[C@@H]4SC(Nc5cccc(F)c5)=N[C@@]45CC(=O)CC[C@]35C)[C@@H]1CCC2=O | -2.99% (active)
20 | CCCCn1cc(C(=O)/C(C#N)=C/c2cc3ccccc3nc2Cl)c2cc(OC)ccc21 | 104%
21 | ClCCN(CCCl)C(c1ccccc1)c1ccc(Cl)cc1 (stereo unspecified) | 35.1%
22 | C[C@]12CCc3sc(Nc4ccc(F)cc4)nc3C1=CC[C@@H]1[C@@H]2CC[C@]2(C)C(=O)CC[C@@H]12 | 40.8%
23 | c1cnc2[nH]cc(-c3csc(-c4cn(CCCCN5CCOCC5)c5ccccc45)n3)c2c1 | 35.1%
24 | CC(=O)O[C@H](C[C@H](C(C)C)N(C)C(=O)[C@@H](NC(=O)[C@H]1CCCCN1C)C(C)C)c1cccc(C(=O)N[C@@H](Cc2ccccc2)C[C@H](C)C(=O)O)n1 | 20.9%
25 | Cc1nnc([S-])o1.[Au+].c1ccc([PH+](c2ccccc2)c2ccccc2)cc1 | -6.44% (active)
26 | CC[C@H](C)[C@H](NC(=O)[C@H]1CCCCN1C)C(=O)N(C)[C@H](CCc1nc(C(=O)N[C@@H](Cc2ccccc2)C[C@H](C)C(=O)O)cs1)C(C)C | 36.1%
27 | Nc1cc2nc3ccccc3nc2cc1N | -11.9% (active)
28 | CCOc1cc(C=C(C#N)C#N)cc(Br)c1O | 119%
29 | Cn1c(O)c(N=O)c(=O)n(C)c1=O | 112% and 106%
30 | O=NN(c1ccccc1)c1ccccc1 | 95%
31 | CS(=N)(=O)CCC(N)C(=O)O (stereo unspecified) | 106%
32 | N#CC(NC(=O)CCl)=C(Cl)Cl | -48.2% (active)
33 | Cn1cccc1C1CC(=O)N(CCC[Se]C#N)C1=O (stereo unspecified) | 13.6%
34 | O=C(CC1(O)C(=O)Nc2ccc(F)cc21)c1ccc(C(=O)NCC2CCC3(CC2)OOC2(CCCCC2)OO3)cc1 (stereo unspecified) | 47.6%
35 | CCCCOCCOP(=O)(OCCOCCCC)OCCOCCCC | 91.5%
36 | Nc1ccc(S(=O)(=O)F)cc1 | 107%
